Screens (PubChem)
TbPYK inhibitor: T. brucei pyruvate kinase inhibition. Q57TT1. 0.12% of 410,000 active. TbPYK enzyme, Kinase-Glo Plus ATP luminescence, 45 min. Potency, µM (doses to about 76.8 µM), without a hit: at the top dose activity, negative = inhibition, usual class: inhibitors; also: potency is read from the fitted curve at half-maximal effect; % is scaled to controls: 0 for no effect and ±100 for the full control effect; nearly all actives have a fitted effect of over 50% in size
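ADP (130 uM final) triggers the TbPYK reaction after compound addition; incubation is 45 min at room temperature. Kinase-Glo Plus is then added and luminescence imaged. Normalized data are fitted to concentration-effect curves.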
LmPK inhibitor: LmPK (Leishmania mexicana) enzyme inhibition; Q27686; 0.37% of 290,000 active; AID 1721; purified LmPK, Kinase-Glo ATP luminescence, 1 h; Potency, µM (doses to about 57.5 µM), inactives show at the top dose activity change, negative = inhibition, hits mostly inhibitors; also: potency is read from the fitted curve at half-maximal effect; % is scaled to controls: 0 for no effect and ±100 for the full control effect
Target sequence (Q27686 whole entry, looked up): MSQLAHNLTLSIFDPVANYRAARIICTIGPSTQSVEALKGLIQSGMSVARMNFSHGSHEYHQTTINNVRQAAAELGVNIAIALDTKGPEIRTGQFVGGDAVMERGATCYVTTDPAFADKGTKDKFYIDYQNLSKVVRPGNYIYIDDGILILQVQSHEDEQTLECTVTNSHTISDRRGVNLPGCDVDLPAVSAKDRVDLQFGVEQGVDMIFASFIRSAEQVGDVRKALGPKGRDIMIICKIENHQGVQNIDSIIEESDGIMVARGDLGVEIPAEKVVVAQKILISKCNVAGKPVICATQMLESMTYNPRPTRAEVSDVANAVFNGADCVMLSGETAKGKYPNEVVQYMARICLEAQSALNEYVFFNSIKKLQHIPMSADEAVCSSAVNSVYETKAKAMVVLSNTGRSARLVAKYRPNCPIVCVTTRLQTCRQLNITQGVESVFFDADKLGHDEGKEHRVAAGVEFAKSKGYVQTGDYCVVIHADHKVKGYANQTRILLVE
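Purified LmPK (0.1 nM) with 0.5 mM PEP and 0.1 mM ADP in imidazole buffer pH 7.2 with MgCl2/KCl, 1 h at room temperature. ATP formed was read by luciferase luminescence and normalized to no-enzyme and uninhibited controls.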
FBPA Giardia inh: Giardia lamblia aldolase inhibition. A8B2U2. purified Giardia FBPA. Potency, µM (series often up to 59.6 µM), for the others: top-dose activity, negative = inhibition, usual class: inhibitors. 0.71% of 290,000 active; also: potency is read from the fitted curve at half-maximal effect; % is scaled to controls: 0 for no effect and ±100 for the full control effect; nearly all actives have a fitted effect of over 55% in size
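40 nM FBPA preincubated 10 min at RT with compound (up to 57.5 uM final), then substrate plus GAPDH/TPI/NAD/arsenate coupling and diaphorase/resazurin added. Fluorescence read after 20 min at RT, 525/598 nm.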
RE007 growth inh: less growth of the S. pombe RE007 Vpr strain | AID 651644 | S. pombe RE007 Vpr strain, BacTiter-Glo ATP luminescence, 24 h | 0.21% of 360,000 active | Potency, µM (titrated, usually from 92.2 µM), for inactives: at the highest dose activity change, negative = less growth, most hits filed as inhibitors; active = well fitted falling curve with a large enough effect; inconclusive = small, poorly fitted or top-dose-only effect; inactive = no such curve, though single readings can be large or run the other way; also: potency is read from the fitted curve at half-maximal effect; % is scaled to controls: 0 for no effect and ±100 for the full control effect; nearly all actives have a fitted effect of over 50% in size
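Fission yeast strain RE007, carrying one chromosomally integrated HIV-1 vpr copy, was seeded at OD 0.01 in PMG+AL medium with 23 nL pinned compound. After 24 h at 30 °C and 99% humidity, viability was read by BacTiter-Glo luminescence.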
SARS PLpro yeast-1: SARS-CoV PLP inhibition in yeast | S. cerevisiae expressing SARS-CoV PLpro, growth rescue | Potency, µM (doses to about 32.9 µM), for inactives: at the highest dose activity, positive = growth rescue, actives largely listed as activators | 0.19% of 330,000 active; calls by dose curve; also: potency is read from the fitted curve at half-maximal effect; 0% is about no effect; nearly all actives have a fitted effect of over 55% in size
SARS PLpro yeast-2: Rescues yeast growth by inhibiting SARS-CoV PLpro; shares compounds with SARS PLpro yeast-1; yeast expressing SARS-CoV PLpro, growth phenotype rescue; calls only; 19% of 1,000 active; AID 652038; call rule not given here
Numbers without * were called inactive; i = inactive; ? = inconclusive; · = not tested or not shown; + = active, no number; [ ] = remark or other dose. Most compounds without a hit are left out; they make up all but 1.1% or so of the library. Unless noted, calls follow the shape of the dose curve; as a rule, active = well fitted curve in the direction sought with a large enough effect; inconclusive = small, poorly fitted or top-dose-only effect, or another doubt; inactive = no such curve, though single readings can be large; an effect the other way counts as inactive or inconclusive.

SMILES	TbPYK inhibitor	LmPK inhibitor	FBPA Giardia inh	RE007 growth inh	SARS PLpro yeast-1	SARS PLpro yeast-2
CCCC(=O)NC(c1ccccc1Cl)c1ccc2cccnc2c1O (stereo unspecified)	-2%	6%	14%	-8%	2.2µM*	+
CCc1ccc(CNC(=O)COc2cc(=O)n(CC)c3ccccc23)cc1	-12%	·	·	·	·	·
CCCc1cc(C(=O)NCc2cccnc2)no1	4%	-2%	1%	9%	-3%	·
COc1ccccc1CNC(=O)CN1C(=O)COc2ccc(S(=O)(=O)Nc3ccccc3)cc21	6%	·	·	·	·	·
CN(C(=O)c1ccccc1-c1ncc[nH]1)C1CCCN(Cc2ccccc2F)C1 (stereo unspecified)	0%	0%	·	6%	16µM*	i
Cc1ccc(Nc2nccc(N(C)c3ccc4c(C)n(C)nc4c3)n2)cc1S(N)(=O)=O	-5%	·	·	·	·	·
COc1ccc(CSCCc2n[nH]c(=S)n2-c2ccccc2)cc1C	?	1%	2%	8%	1%	·
O=C1C2C3C=CC(CO)(O3)C2C(=O)N1c1ccc(-c2ccccc2)cc1 (stereo unspecified)	·	?	-11%	·	-31%	·
O=C(Nc1nnc(C2CC2)o1)c1ccc(S(=O)(=O)N2CCc3ccccc3C2)cc1	6%	0%	?	-18%	?	?
CN(C)c1ccc(/C=N\NC(=S)SCN2C(=O)C3CCC(C)(C2=O)C3(C)C)cc1 (stereo unspecified)	2%	1%	3%	-10%	13µM*	+
Cc1c(NC(=O)CSc2ccc(Cl)cc2)cccc1-c1nc2ncccc2o1	5%	-3%	1%	1%	?	?
O=C(CSc1nc2ccccc2c(=O)n1CCCN1CCOCC1)Nc1ccccc1OC(F)F	-6%	·	·	-14%	2.8µM*	i
Cc1ccc(OC2=NS(=O)(=O)c3ccccc32)cc1	·	4%	3%	2%[3.69 µM]	?	i
Cc1sc2ncnc(N/N=C/c3ccc(O)cc3)c2c1C	12%	-1%	-24%	-5%	-27%	·
Cc1cc2nc(-c3ccc[nH]c3=O)n(Cc3ccc(F)cc3)c2cc1C	6%	-1%	-4%	9%	2%	·
CCOc1ccc(S(=O)(=O)NCCC(=O)NCCOc2ccccc2)cc1	1%	·	·	27%	?	i
Cn1c(-c2cccc([N+](=O)[O-])c2)cnc1NCc1cccc([N+](=O)[O-])c1	23%	1%	?	-9%	1%	·
CCCc1c(C)c2c(C)[nH]nc2oc1=O	4%	-2%	-9%	-3%	1%	·
CC(C)c1cnc2c(c1SCC(=O)O)c(=O)n(C)c(=O)n2C	-8%	·	·	·	·	·
Cc1cccc(C)c1NC(=O)Cn1c(=O)c(N2CCCCC2)c(N)n(C)c1=O	-6%	·	·	-17%	11µM*	i
CC(=O)NC(c1ccco1)c1ccc2cccnc2c1O (stereo unspecified)	-7%	1%	?	-2%	?	+
CCCCn1c(SCC(=O)c2ccccc2)nc2c(sc3ccccc32)c1=O	-1%	·	·	·	·	·
COc1cccc(-n2cc(C(=O)Nc3cc(OC)c(OC)c(OC)c3)c3ccccc3c2=O)c1	7%	·	·	·	·	·
C[C@H]1c2cccc(O)c2C(O)=C2C(=O)[C@]3(O)C(O)=C(C(N)=O)C(=O)[C@@H](N(C)C)[C@@H]3[C@@H](O)[C@@H]21	2%	4%	?	-13%[18.4 µM]	0%	·
COC(=O)Cn1c(C(=O)N(C)C)cc2c1C[C@H]1CN(C(=O)c3ccccc3)[C@@](Cc3ccc(OC)cc3)(C(=O)OC)[C@@H]21	·	·	4%	·	·	·
SMILES	TbPYK inhibitor	LmPK inhibitor	FBPA Giardia inh	RE007 growth inh	SARS PLpro yeast-1	SARS PLpro yeast-2
COCCCNC1=C(C#N)C(=O)NC(c2cccc([N+](=O)[O-])c2)S1 (stereo unspecified)	-6%	·	·	15%	·	·
Cc1cc(=O)[nH]c(NN=Cc2c(Cl)cccc2Cl)n1	4%	·	·	-2%	·	·
Cc1ccc(S(=O)(=O)Nc2cccc(-c3ccc(N4CCCCCC4)nn3)c2)cc1C	2%	3%	1%	-14%	3%	·
COC(=O)c1cc(NC(=O)c2cc3sccc3n2Cc2ccc(Cl)cc2)cc(C(=O)OC)c1	4%	·	·	·	·	·
COC(=O)c1cc(OC)c(OC)cc1NCC(=O)Nc1ccc(C)cc1	3%	5%	2%	16%	4.5µM*	i
CCCCOc1ccc(C(=O)NCC(=O)NC2CC2)cc1	-1%	·	·	10%	11µM*	i
COc1ccc(CCNC(=O)CCn2c(=O)c3ccccc3n(Cc3ccccc3)c2=O)cc1OC	0%	·	·	·	·	·
CCCC(=O)NC(c1ccc(N(C)C)cc1)c1ccc2cccnc2c1O (stereo unspecified)	1%	7%	?	?	7.1µM*	?
O=c1c(-c2ccc(Cl)cc2)c(C(F)(F)F)oc2c(CN3CCCCC3)c(O)ccc12	0%	·	·	·	·	·
Cc1cc(/C=C(\C#N)C(=O)NC2CCCCCC2)c(C)[nH]1	-2%	-2%	6%	0%	13µM*	i
O=C(Nc1cccc2c(=O)cc(-c3nn[nH]n3)oc12)c1ccc(OCCCCc2ccccc2)cc1	0%	·	·	·	·	·
CC(CC(=O)NCc1ccc(Cl)cc1)CC1=NS(=O)(=O)c2ccccc2N1 (stereo unspecified)	4%	·	·	·	·	·
O=c1[nH]c2sccc2c2ccccc12	·	·	-8%	·	·	·
CC1CCOC(c2coc3ccccc3c2=O)O1 (stereo unspecified)	-2%	?	2%	-28%	0%	·
C[C@H](CO)N1C[C@H](C)[C@@H](CN(C)C(=O)Nc2ccccc2)Oc2c(NC(=O)NC3CCCCC3)cccc2C1=O	-3%	·	·	-5%	?	i
Cc1cc(=O)[nH]c(N/N=C/c2ccccn2)n1	7%	-15%	?	-6%	?	i
CCN1CCc2c(sc(NC(=O)Cc3ccccc3)c2C(N)=O)C1	7%	-4%	?	2%	-1%	·
Cc1[nH]c2ccccc2c1Cc1n[nH]c(=S)n1C	?	-1%	-11%	-8%	10%	·
CCCCNC(=O)NS(=O)(=O)c1ccc(CO)cc1	·	·	3%	·	·	·
CCNC(=S)Nc1ccc(C)c(Cl)c1	-9%	-3%	2%	12%	?	+
O=C(N/N=C/c1ccc(-n2ccnc2)cc1)c1cccs1	-3%	-14%	14%	-10%	?	i
O=C(CCN1C(=O)[C@@H]2Cc3ccccc3CN2C1=O)N[C@@H](Cc1ccccc1)C(=O)O	4%	-1%	6%	6%	6.3µM*	i
Cc1ccc(-c2nnc(SCC(=O)NC(C)(C)C)nc2-c2ccc(C)cc2)cc1	-11%	·	·	·	·	·
